M1 antagonist: antagonists of rat M1 muscarinic receptor | B-score at 10 µM | CHO-M1 cells, Fluo-4 calcium, ACh EC80 antagonist mode; stronger effect = lower value | actives 3.4% (n = 64,000) | Muscarinic acetylcholine receptor M1 (Rattus norvegicus), P08482;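 active = calcium fluorescence response, raw or row-and-column corrected B-score, differing from the plate sample mean either way at a set confidence level, mostly lower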
Htt clearance: clearance of mutant huntingtin inclusions, primary screen, imaging, HeLa Exon1htt(103Q)mCFP, confocal imaging. aggregate imaging; zero = plate's median compound well. inhibition, % at 1.5 µM. actives 0.42% (n = 47,000). AID 853, 2007;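 active = inhibition of aggregate fluorescence above about 70%, also judged a hit by eye on the cell image, limit read from the data, passing the limit was not always enough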;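 note: cells exposed to compound for three days before fixation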
D1 allo mod: D1 CRE-luciferase signal change, two-sided – cell-based, HEK293 D1, dopamine EC30, D1 allosteric modulator project, primary screen; D(1A) dopamine receptor (Homo sapiens), P21728; dopamine EC30 potentiation; actives deviate in either direction; B-score at 10 µM; actives 5.9% (n = 58,000); AID 641, 2007;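 active = luminescence count or its row- and column-corrected plate score outside the 99.7% band of the plate's sample wells, on either side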
Target sequence (P21728 whole entry, looked up): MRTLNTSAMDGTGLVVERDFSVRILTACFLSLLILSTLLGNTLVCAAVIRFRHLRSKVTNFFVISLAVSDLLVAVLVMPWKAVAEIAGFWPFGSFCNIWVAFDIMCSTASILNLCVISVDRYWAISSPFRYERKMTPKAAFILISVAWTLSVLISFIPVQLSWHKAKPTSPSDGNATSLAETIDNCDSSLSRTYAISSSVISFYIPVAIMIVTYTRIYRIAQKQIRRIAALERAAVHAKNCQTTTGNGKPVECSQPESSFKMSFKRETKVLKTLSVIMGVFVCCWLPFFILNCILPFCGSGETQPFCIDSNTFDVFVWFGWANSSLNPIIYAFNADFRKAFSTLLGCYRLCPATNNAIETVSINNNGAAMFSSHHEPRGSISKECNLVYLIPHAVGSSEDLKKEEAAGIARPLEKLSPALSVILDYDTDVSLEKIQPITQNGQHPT
M1 ag: M1 muscarinic receptor agonists, primary screen, CHO-M1 cells, Fluo-4 calcium, agonist mode | Fluo-4 calcium fluorescence; stronger effect = higher value | B-score at 10 µM | actives 3% (n = 64,000) | AID 626, 2007;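 active = fluorescence rise, raw or as B-score row- and column-corrected plate score, outside the 99.7% band of its plate's samples, either direction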
WNV NS2B-NS3 inh: inhibitors of WNV NS2B-NS3 protease, primary screen, biochemical, fluorogenic substrate; fluorogenic substrate Ex360/Em465; stronger effect = lower value; actives 0.18% (n = 65,000); AID 577, 2007; z-score (no concentration beside the values); in the data active = z-score below about -3
M1 antag confirm: rat M1 muscarinic receptor antagonists, confirmation, CHO cells, Fluo-4 calcium, duplicate; shares compounds with M1 antagonist; ACh EC80 antagonism; stronger effect = lower value; calcium response (max-min fluorescence) at 10 µM; actives 43% (n = 1,700);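 active = calcium response below the same-plate mean of wells given acetylcholine alone at its 80%-effect dose, minus 3 SD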;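 note: raw fluorescence intensity difference in arbitrary instrument units and not normalized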
mGluR4 antag: human mGluR4 response to M1 antagonist hits, M1 allosteric modulator project, cell-based, antagonist mode, secondary assay 1; shares compounds with M1 antagonist; CHO-mGluR4 calcium flux, Fluo-4 fluorescence, glutamate EC80; stronger effect = lower value; fluorescence response (max-min) at 10 µM; actives 0.9% (n = 1,700); AID 678, 2007;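 active = fluorescence response below the plate's average for near-maximal glutamate wells, less 3 SD of those wells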;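 note: raw unnormalized fluorescence span taken in the window right after glutamate addition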
* marks the source's active call; other numbers are inactive results; . = no result given. This is a sample that favours compounds with a hit; in the whole collection about 8.9% have one here.

SMILES | M1 antagonist | Htt clearance | D1 allo mod | M1 ag | WNV NS2B-NS3 inh | M1 antag confirm | mGluR4 antag
COc1ccc(C(C(C(=O)c2ccco2)N2CCOCC2)N2CCOCC2)cc1 (stereo not given) | -0.041 | -41 | -0.04 | 0.41 | 0.63 | . | .
CC(C)Cc1nnc(NC(=O)c2ccc([N+](=O)[O-])cc2)s1 | . | 26 | . | . | . | . | .
CCN(CC)CCCn1c(C)cc2c(c1=O)C(c1cc(OC)c(OC)cc1OC)C(C#N)=C(N)O2 (stereo not given) | -11* | . | -0.25 | -0.41 | 0.58 | 279* | 253
CCn1nnnc1SCC(=O)N1CCCc2ccccc21 | . | 11 | . | . | . | . | .
CCOC(=O)c1sc2ncnc(NCC(c3cccs3)N(C)C)c2c1C (stereo not given) | -3.4* | . | 1.4 | -0.23 | -0.3 | 496* | 188
N=c1sccn1CC(=O)Nc1cccc2ccccc12 | . | -42 | . | . | . | . | .
Cn1nnnc1SCC(=O)N1c2ccccc2Sc2ccc(Cl)cc21 | -2.7* | . | . | 0.0043 | 0.2 | 446* | 231
CCc1ccccc1NC(=O)CSc1nnc(-c2ccco2)n1N | -0.036 | . | -1.4 | 0.65 | -0.41 | . | .
CCN1C(=O)/C(=C/N2CC(C)CC(C)C2)SC1=S (stereo not given) | -0.96 | 13 | 1.2 | -1.1 | -0.61 | . | .
Brc1ccc(C2Nc3cccc4cccc(c34)N2)o1 | -0.0099 | . | -0.95 | -0.95 | 2.3 | . | .
N#CCSc1nc2scc(-c3cccs3)c2c(=O)n1CCc1ccccc1 | -3.3* | . | 1.8 | 0.49 | 2.1 | 675 | 167
CCCC(O)(CCN1CCOCC1)c1ccc(Br)cc1 (stereo not given) | -3.6* | -53 | -0.53 | -0.35 | 0.17 | 283* | 243
COc1cccc(-c2nc(N3CC(C)CC(C)C3)c3ccccc3n2)c1O (stereo not given) | 0.19 | -5 | . | -0.95 | -0.2 | . | .
Cc1cc(Br)c(S(=O)(=O)n2nnc3ccccc32)cc1C | -12* | 1 | . | -0.24 | -0.5 | 674 | 228
CN1C(=S)SC(/[N+]([O-])=C\c2cccs2)C1(C)C (stereo not given) | -8* | . | -7.5* | 0.68 | 0.16 | 610 | 243
CCC(=O)Nc1cccc(NC(=O)c2ccc3c(c2)OCCO3)c1 | -2.6* | . | -0.66 | 0.23 | -0.76 | 605 | 216
C1=Nc2c(Nc3ccccc3)ncnc2Oc2ccccc21 | -0.33 | 3 | -1 | 0.12 | 1.3 | . | .
Cc1cccn2c(=O)c3cc(C(=O)NCc4cccnc4)c(=N)n(C(C)C)c3nc12 | -2.5* | 30 | -1.8 | -1.2 | 3.9 | 579 | 259
CCCC(N)CCCCCC(=O)O (stereo not given) | -0.59 | . | 0.66 | -0.026 | -0.22 | . | .
COCCCNCCOc1cc(C(C)C)ccc1C | -2.3* | 19 | -1.4 | -0.14 | 1.6 | 554 | 237
Cc1ccc(-c2nc(C#N)c(NCc3ccco3)o2)cc1 | 0.05 | . | 1.7 | -0.014 | 0.98 | . | .
O=C(CC1=NC2(CCCC2)Cc2ccccc21)N1CCOCC1 | -0.1 | . | 0.1 | 0.099 | 0.32 | . | .
CC1=C(C)/C(=N\OS(=O)(=O)c2ccccc2)C=CC1=O | . | -46 | . | . | . | . | .
CC1CCc2nn(CC(=O)NC3CCCC(C)C3C)cc2C1 (stereo not given) | -0.53 | . | -0.02 | -0.025 | -0.97 | . | .
Cc1c(C)c2c(C)nn(-c3ccccc3)c2[nH]c1=O | 0.0034 | . | 0.43 | -1.5 | -0.89 | . | .
SMILES | M1 antagonist | Htt clearance | D1 allo mod | M1 ag | WNV NS2B-NS3 inh | M1 antag confirm | mGluR4 antag
CCCNC(=O)c1ccccc1C(=O)NCCC | -1.8 | . | -1.2 | -0.0077 | 1.5 | . | .
COc1ccccc1NC(=O)C1CCN(c2ncccn2)CC1 | -0.46 | . | 2.2 | -0.38 | -0.03 | . | .
Cc1ccc(CCP(=O)(O)CN2CCCCC2)cn1 | 0.6 | . | . | -0.13 | -0.32 | . | .
COCCn1c(C23CC4CC(CC(C4)C2)C3)n[nH]c1=S | -2.8* | -70 | 1.2 | 0.98 | -0.25 | 610 | 257
CN1CCN(CCC(=O)N2c3ccccc3Sc3ccc(Cl)cc32)CC1 | -11* | 11 | -3 | 0.21 | 0.46 | 268* | 255
Cc1ccc(C(C(=O)NC2CCCC2)N(Cc2cccs2)C(=O)c2csnn2)o1 (stereo not given) | . | -38 | . | . | . | . | .
CC(C)c1ccc(OCc2nc(-c3ccccn3)no2)c(Br)c1 | -0.077 | . | -2 | -0.59 | 0.02 | . | .
Cc1ccc(C)c(Cn2nnc3c(=O)[nH]c(C(=O)NCc4ccco4)nc32)c1 | -2.4* | . | . | -0.83 | -1.3 | 560 | 251
COc1ccc(C(=O)N2CCCC2)cc1S(=O)(=O)N1CCOCC1 | 0.42 | -27 | 0.37 | 0.84 | -0.33 | . | .
Cc1cccc(C2Nc3ccccc3C(=O)N2CCc2ccccc2)n1 (stereo not given) | -11* | . | -1.6 | -0.64 | 1.1 | 554 | 212
COC(=O)c1sc(N2C(=O)C(O)=C(C(=O)c3ccc(C)o3)C2c2ccc(F)cc2)nc1C (stereo not given) | 0.053 | 45 | . | -0.42 | -0.88 | . | .
O=C(c1ccc(S(=O)(=O)N2CCCCCC2)cc1)N1CCN(c2ccccn2)CC1 | -2.1* | 14 | 0.16 | -0.55 | -1.3 | 507* | 203
COC(=O)c1cc(Br)c(=O)n(CCc2ccc(F)cc2)c1 | -4* | . | -0.28 | -0.22 | -0.62 | 513 | 207
COc1ccc(CCNC2CCN(C)CC2)cc1OC | -0.49 | 26 | 1.1 | -0.36 | 0.86 | . | .
CC(NC(=O)CSc1ncnc2nc[nH]c12)c1ccccc1 (stereo not given) | -3.8* | . | 1.6 | 0.39 | -0.72 | 667 | 259
O=S(=O)(NC1CCc2ccccc21)c1ccc(S(=O)(=O)N2CCCC2)cc1 (stereo not given) | -0.0084 | . | -0.043 | -0.7 | 0.97 | . | .
CCCN1Cc2cccc(C(=O)Nc3ccc(N4CCN(CC)CC4)cc3)c2C1=O | -1.7* | . | 1.8 | -0.018 | 0.16 | 354* | 210
Cc1sc2c(c1C)c(=O)nc1n2Cc2ccccc2-1 | . | 22 | . | . | . | . | .
COc1ccc(-n2nnnc2SCC(=O)Nc2nnc(C)s2)cc1OC | -0.27 | -12 | 1.8 | -0.31 | 0.23 | . | .
COC(=O)c1n[nH]c2ccccc12 | -0.24 | 18 | . | -0.037 | 0.06 | . | .
C=CCc1ccccc1OCC(O)CN(C(C)C)C(C)C (stereo not given) | -2* | . | -3.8 | 0.038 | -0.44 | 382* | 230
Cc1cc(S(=O)(=O)N2CCN(c3ncccn3)CC2)ccc1-n1cnnn1 | 0.23 | . | 0.16 | 0.38 | 0.23 | . | .
CCN1CCN(c2ccc(NC(=O)c3cccc4ncccc34)cc2)CC1 | -5.1* | . | -2 | -0.36 | 1.5 | 499 | 249
CN(C)CCOC(=O)C1(c2ccccc2)CCOCC1 | -3.2* | 11 | 0.046 | -1.4 | -1.4 | 362* | 202
